From PubChem
FMDV antiviral: High Throughput Screening for Foot and Mouth Disease Virus Antivirals | FMDV antiviral cell-based qHTS | actives 1.2% (n = 410,000) | Potency, µM (top dose mostly 57.9 µM), for the others: at the top dose activity change, negative = inhibition, actives largely listed as inhibitors; calls by dose curve; tested in HEK293T cells; note: read-out not given here; potency is the fitted concentration of half-maximal effect; % is set by controls: 0 for no effect and ±100 for the full control effect; nearly all actives have a fitted effect of over 45% in size
LASV entry inh: qHTS for Inhibitors of binding or entry into cells for Lassa Virus; actives 1.2% (n = 300,000); AID 540256, 2011; Potency, µM (doses to about 37.9 µM), for the others: at the top dose activity change, negative = inhibition, actives largely listed as inhibitors; Lassa virus pseudotype entry inhibition, cell reporter; calls by dose curve; tested in HEK293 cells; note: potency is the fitted concentration of half-maximal effect; % is set by controls: 0 for no effect and ±100 for the full control effect; nearly all actives have a fitted effect of over 50% in size
HCMV inh: qHTS Assay for inhibitors of the human cytomegalovirus (HCMV) | HFF cells, HCMV-luciferase reporter, 72 h; stronger effect = lower value | activity change, negative = inhibition, % at 57.5 µM | actives 4.5% (n = 410,000); in the data active = activity change below about -60%; inconclusive = no clear call, values can overlap the other calls; inactive = above about -39%; note: % is set by controls: 0 for no effect and ±100 for the full control effect
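Steps: HFFs plated, 16 h 37C; compounds added; HCMV-luciferase added to MOI 1 PFU/cell; 72 h 37C; OneGlo reagent, 5 min room temperature; luminescence read, normalized to controls.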
MARV entry inh: qHTS for inhibitors of binding or entry into cells for Marburg Virus; Marburg virus pseudotyped entry inhibition, cell reporter; Potency, µM (titrated, usually from 37.8 µM), for the others: top-dose activity change, negative = inhibition, usual class: inhibitors; actives 1.8% (n = 300,000); AID 540276, 2011; calls by dose curve; tested in HEK293 cells; note: potency is the fitted concentration of half-maximal effect; % is set by controls: 0 for no effect and ±100 for the full control effect
SARS PLP yeast: qHTS of Yeast-based Assay for SARS-CoV PLP | S. cerevisiae expressing SARS-CoV PLpro, growth rescue | Potency, µM (series often up to 32.9 µM), inactives show top-dose activity, positive = growth rescue, usual class: activators | actives 0.19% (n = 330,000); calls by dose curve; note: potency is the fitted concentration of half-maximal effect; 0% is about no effect; nearly all actives have a fitted effect of over 55% in size
HCV inh: qHTS Assay for Inhibitors of Hepatitis C Virus (HCV). Huh7.5.1 HCVcc-Cre infection, luciferase reporter, 44 h. Potency, µM (series often up to 41.8 µM), for the others: top-dose activity change, negative = inhibition, hits mostly inhibitors. actives 3.4% (n = 340,000). AID 651820, 2012; active = well fitted inhibition curve with a large enough effect; inconclusive = small, poorly fitted or top-dose-only effect, or another doubt; inactive = no such curve, though single readings can be large or run the other way; note: potency is the fitted concentration of half-maximal effect; % is set by controls: 0 for no effect and ±100 for the full control effect
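After 44 h co-culture of compound, cells and HCVcc-Cre (~0.5 moi), substrate is added for 15 min at room temperature and luciferase measured over 15 sec. Cells were seeded at 1,000/well and pre-cultured 4 h.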
An asterisk follows results filed as active; ? = inconclusive; . = no result shown; [ ] = dose if it differs, or a comment. Hits are enriched below; roughly 8% of the tested compounds scored in any of these assays.

SMILES	FMDV antiviral	LASV entry inh	HCMV inh	MARV entry inh	SARS PLP yeast	HCV inh
N#Cc1c(NC(=O)c2cccc3ccccc23)sc2c1CCCC2	.	0.2µM*	.	.	.	.
COc1ccc(C2/C=C\CN(C(=O)c3ccccc3)[C@H](Cc3ccccc3)C(=O)N2Cc2ccc(F)cc2)cc1 (stereo partly drawn)	?	.	-63*	.	0%	?
CCOC(=O)c1ccccc1NC(=O)CSc1ccc(-c2sc(-c3ccccc3)nc2C)nn1	-20%	-23%[46.1 µM]	16	.	.	.
NC(=O)N/N=C/c1ccc(-c2ccc([N+](=O)[O-])cc2)o1	38%	.	3	0%	-3%	10%
COC(=O)C1CCN(Cc2ccc3c(c2)CN(C(=O)c2sc(C)nc2C)CCO3)CC1	-8%	.	.	.	.	.
CC(=O)c1cccc(NC(=O)CCCSc2nc(-c3ccco3)cc(C(F)(F)F)n2)c1	3%	9%[46.1 µM]	-21	-9%[46.1 µM]	.	.
CC(C)(C)OC(=O)C1=CC[C@@H](c2ccc(Cl)c(Cl)c2)N(S(=O)(=O)c2ccc(F)cc2)[C@H]1c1cccc(F)c1	?	.	-64*	.	.	.
CCOC(=O)N(CC)c1ccc(C(O)(C(=O)OCC)C(F)(F)F)cc1 (stereo not drawn)	-29%	10µM*	77	-7%	-7%	-5%
CN(Cc1ccccc1)C(=O)CSc1nc2ccccc2c(=O)n1Cc1ccco1	.	5.8µM*	-80*	6.5µM*	2%	?
CC(C)[C@H](NC(=O)OCc1ccccc1)C(=O)NCc1ccccc1	-24%	-28%	7	19%	-3%	8%
Cc1csc(NC(=O)c2ccccc2[N+](=O)[O-])n1	-2%	-3%	33	9%	-2%	0%
CCOC(=O)CN1C(=O)[C@@]2(C[C@@H](C)C[C@@H](C)O2)c2ccccc21	.	.	.	-18%[14.2 µM]	.	.
O=C(OCn1ncc(Br)c(Br)c1=O)c1c(F)cccc1F	.	.	.	5%	-16%	2.8µM*
COc1ccccc1N(C)S(=O)(=O)c1ccc(C(=O)Nc2ccc(N3CCOCC3)cc2)cc1	40µM*	?	-62*	?	0%	10µM*
Cn1cccc1/C=C1\CC(C(C)(C)C)C/C(=C\c2cccn2C)C1=O (stereo not drawn)	-20%	-20%	-25	?	5%	2.5µM*
O=C(COc1ccc(-n2ccnc2)cc1)Nc1cccc(Cl)c1	?	-1%	-64*	?	-6%	?
COc1ccccc1N(C)S(=O)(=O)c1ccc(C(=O)Nc2ccc3nc(C)sc3c2)cc1	25µM*	?	-85*	?	-18%	?
CCSC1=C(C#N)C(c2ccccc2OC)CC(=O)N1 (stereo not drawn)	-10%	.	-75*	.	4%	-8%
Cc1ccc(NC(=O)CSc2nc3c(oc4ccccc43)c(=O)n2-c2ccc(F)cc2)c(C)c1	0%	.	6	-29%[46.1 µM]	.	.
CC(=O)Nc1cc(-c2ccc(N3CCN(C)CC3)cc2)cn2c(-c3ccc(S(C)(=O)=O)cc3)cnc12	-7%	.	-5	.	.	.
Cc1ccc(C)c(NC(=O)CCC(=O)N/N=C/c2ccc[nH]2)c1	-9%	18µM*	-91*	?	0%	3.5µM*
Fc1ccccc1Nc1nc(NCc2ccco2)nc(N2CCOCC2)n1	-20%	0%	16	?	-3%	35µM*
CC(=O)Nc1cccc(NC(=O)CC2(C)N=C(c3cccc(Br)c3)N(C)O2)c1 (stereo not drawn)	.	.	-13	.	.	.
O=C(Nc1cccc(C(F)(F)F)c1)c1cnn(-c2cccc(F)c2)c1C1CCNCC1	-18%	38%[46.1 µM]	-77*	.	.	.
Cc1ccc(O)c(-c2cc(-c3cccc(F)c3)n[nH]2)c1	36%	?	69	?	-30%	10µM*
O=C(NN=Cc1cccc([N+](=O)[O-])c1)c1cc(-c2cccnc2)nc2ccccc12	28µM*	.	-14	.	2%	?
CC1=C(C(=O)Nc2cccnc2)C(c2ccc(F)cc2)n2nc(-c3cccc(C)c3)nc2N1 (stereo not drawn)	-15%	-11%[46.1 µM]	-23	?	.	.
